{"source": "PubChem BioAssay (Tox21)", "note": "Inconclusive results are not listed. A number with no mark means an inactive call. Calls follow the shape of the full dose curve. % is scaled to controls: 0 for no effect and ±100 for the full control effect."}
{"biological_target": "Muscarinic acetylcholine receptor M1 (Homo sapiens) (UniProt P11229)", "sequence (P11229 whole entry, looked up)": "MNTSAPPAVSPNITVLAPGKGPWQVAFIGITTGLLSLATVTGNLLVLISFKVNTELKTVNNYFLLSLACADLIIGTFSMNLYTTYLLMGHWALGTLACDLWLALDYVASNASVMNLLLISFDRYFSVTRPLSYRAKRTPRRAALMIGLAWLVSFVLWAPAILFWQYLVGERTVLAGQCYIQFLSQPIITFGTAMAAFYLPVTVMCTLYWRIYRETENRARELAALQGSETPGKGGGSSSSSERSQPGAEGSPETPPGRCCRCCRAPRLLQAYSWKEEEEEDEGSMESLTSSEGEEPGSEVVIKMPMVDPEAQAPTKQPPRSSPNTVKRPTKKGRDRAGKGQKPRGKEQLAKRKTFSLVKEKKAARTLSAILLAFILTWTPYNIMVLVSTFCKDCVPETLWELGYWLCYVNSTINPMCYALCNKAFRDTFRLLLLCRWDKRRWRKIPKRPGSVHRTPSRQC", "test": "Cholinergic receptor muscarinic 1 (CHRM1) small molecule antagonists, cell-based qHTS assay (AID 1963588); also: nearly all actives have a fitted effect of over 40% in size", "conditions": "CHRM1-CHO antagonist mode, calcium flux fluorescence; series mostly up to 61.5 µM; activity, negative = inhibition: at the top concentration", "source_text": "National Center for Advancing Translational Sciences [NCATS]\nDivision of Preclinical Innovation [DPI]\nU.S. Environmental Protection Agency [EPA]\nNational Institutes of Environmental Health Sciences [NIEHS]\nNational Toxicology Program [NTP]\nU.S. Food and Drug Administration [FDA]\nThe CHRM1 is a muscarinic receptor. This receptor plays a crucial role in learning and memory processes and has long been identified as a promising therapeutic target for the improvement of cognitive decline in Alzheimer's disease (AD). The CHRM1-CHO cell line stably expressing human muscarinic acetylcholine receptor M1 (CHRM1) can be used for screening agonists and antagonists of interactions between CHRM1 and its ligands. The CHRM1-CHO Calcium Flux Assay is a homogeneous fluorescence-based assay for detecting the intracellular calcium level using FDSS kinetic plate reader system.\nTox21 Assay Protocol Summary:\nCHRM1-CHO cells were dispensed at 1000 cells/3uL/well in 1536-well black-clear bottom plates using a Multidrop Dispenser. After the assay plates were incubated at a 37 C/5% CO2 incubator for 18 h, 3 uL of Dye Loading Buffer was transferred to the assay plate by a Flying Reagent Dispenser. The assay plates were incubated at 37 C for 1h. For antagonist mode, 23 nL of compounds dissolved in DMSO, positive controls or DMSO only was transferred to the assay plate by a pin tool. After 5 min incubation at room temperature, 1.5 uL of acetylcholine at 50nM was added to each well. The fluorescence intensity in the plates was measured using FDSS 7000EX kinetic plate reader for 3 min at 1 sec intervals. Each test compound was measured at 15 concentrations in three independent runs."}
{"compound": "CC(C)C[C@@H](N)C(=O)O", "activity, negative = inhibition": "0.917% [at 12.6 µM]"}
{"compound": "CCC=CC#N", "activity, negative = inhibition": "5.82%"}
{"compound": "OC[C@H](Cc1cccc(O)c1)[C@H](CO)Cc1cccc(O)c1", "activity, negative = inhibition": "-2.46%"}
{"compound": "CCOc1ccccc1O", "activity, negative = inhibition": "19.1%"}
{"compound": "CN1CCN(c2c(F)cc3c(=O)c(C(=O)O)cn4c3c2OCN4C)CC1", "activity, negative = inhibition": "-0.388% [at 12.6 µM]"}
{"compound": "O=C(c1ccco1)N1CCNCC1", "activity, negative = inhibition": "25.4% [at 28.3 µM]"}
{"compound": "O=S(=O)(c1ccccc1)c1ccc(Cl)cc1", "activity, negative = inhibition": "-30.7%"}
{"compound": "Cc1cc(NC(=O)C2=C(O)c3ccccc3S(=O)(=O)N2C)no1", "activity, negative = inhibition": "-16.1% [at 28.3 µM]"}
{"compound": "CCN(CC)c1cccc(C)c1", "activity, negative = inhibition": "-2.11%"}
{"compound": "CCCCCOC(=O)CCCC", "activity, negative = inhibition": "1.83%"}
{"compound": "CC(C)[N+](C)(C)CC(O)COc1cccc2ccccc12", "note": "(stereo not given)", "activity, negative = inhibition": "-5.18% [at 28.3 µM]"}
{"compound": "Oc1cccc2cc3cccc(O)c3c(O)c12", "activity, negative = inhibition": "2.33%"}
{"compound": "CC12CCCC=C1C(=O)OC2=O", "note": "(stereo not given)", "activity, negative = inhibition": "-7.11%"}
{"compound": "CC(=O)O[C@@H]1C(=O)O[C@@H]2[C@H]1OC(=O)[C@@H]2OC(C)=O", "activity, negative = inhibition": "-2.33% [at 28.3 µM]"}
{"compound": "CN1CCN(c2c(F)cc3c(=O)c(C(=O)O)cn4c3c2SCC4)CC1", "activity, negative = inhibition": "10.3% [at 28.3 µM]"}
{"compound": "CC(C)=CCC/C(C)=C/C=N/O", "activity, negative = inhibition": "8.37%"}
{"compound": "CN1C(=O)c2ccc([N+](=O)[O-])cc2C1=O", "activity, negative = inhibition": "24.1%"}
{"compound": "O=S1OCCO1", "activity, negative = inhibition": "-0.985%"}
{"compound": "CCC1CO1", "note": "(stereo not given)", "activity, negative = inhibition": "-1.95%"}
{"compound": "CC(COC(C)(C)C)OCCCO", "note": "(stereo not given)", "activity, negative = inhibition": "10.7%"}
{"compound": "CCOC(=O)c1cccnc1", "activity, negative = inhibition": "-0.864% [at 28.3 µM]"}
{"compound": "O=C(O)CNC(=O)c1ccc([N+](=O)[O-])cc1", "activity, negative = inhibition": "1.7%"}
{"compound": "C1OCOCO1", "activity, negative = inhibition": "3.77%"}
{"compound": "CC(=O)CCc1ccc(O)cc1", "activity, negative = inhibition": "10.1%"}
{"compound": "COC(=O)c1ccc(I)cc1S(=O)(=O)NC(=O)Nc1nc(C)nc(OC)n1", "activity, negative = inhibition": "2.96%"}
{"compound": "CCN(CC)CCOC(=O)C(Cc1cccc2ccccc12)CC1CCCO1", "note": "(stereo not given)", "activity, negative = inhibition": "-33% [at 28.3 µM]"}
{"compound": "Cn1cccc1", "activity, negative = inhibition": "7.04%"}
{"compound": "Clc1cc(Cl)cc(Cl)c1", "activity, negative = inhibition": "6.01%"}
{"compound": "C/C=C(\\C)C(=O)OCC/C=C\\CC", "activity, negative = inhibition": "-0.619%"}
{"compound": "CCC(C)(CCCC(C)C)OC(C)=O", "note": "(stereo not given)", "activity, negative = inhibition": "-6.77%"}
{"compound": "CC(=O)CC(=O)Nc1ccc(C)cc1C", "activity, negative = inhibition": "-11.7%"}
{"compound": "O=C(CCCl)NCCc1ccccc1", "activity, negative = inhibition": "48% [at 28.3 µM]"}
{"compound": "CN(C)CCn1nnnc1SCC1=C(C(=O)O)N2C(=O)[C@@H](NC(=O)Cc3csc(N)n3)[C@H]2SC1", "activity, negative = inhibition": "6.45% [at 28.3 µM]"}
{"compound": "CC(=O)c1cccnc1", "activity, negative = inhibition": "4.94%"}
{"compound": "COc1cc(C)ccc1C(C)C", "activity, negative = inhibition": "-15.5%"}
{"compound": "Nc1ccc2cc(S(=O)(=O)O)ccc2c1", "activity, negative = inhibition": "5.45%"}
{"compound": "C[Si](C)(CCCN)O[Si](C)(C)CCCN", "activity, negative = inhibition": "-13.3%"}
{"compound": "COC(=O)/C=C\\C(=O)O", "activity, negative = inhibition": "11.5%"}
{"compound": "c1ccc(SSc2ccccc2)cc1", "activity, negative = inhibition": "6.19%"}
{"compound": "COc1ccc2nc(NC(=O)Nc3ccccc3)sc2c1", "activity, negative = inhibition": "7% [at 28.3 µM]"}
